Screens deposited in PubChem BioAssay by several laboratories.
Most compounds without a hit are left out; they make up all but 1.5% or so of the library.
EBV gp42 inh = Epstein-Barr virus gp42 inhibitors, primary screen, biochemical, uHTS, fluorescence polarization | Glycoprotein 42 (Epstein-Barr virus (strain AG876)), Q1HVG2 | Fluorescence polarization binding assay, mP read-out | inhibition, % (tested at 21.74 µM) | hit rate 0.42% among 220,000; in the data active = inhibition above about 50%
MEX-5 binding = MEX-5 zinc finger RNA-binding disruptors – biochemical, C. elegans, fluorescence polarization, MLPCN library, primary screen. hit rate 0.38% among 300,000. MEX-5/FITC-TCR2 RNA binding; stronger effect = lower value. Zinc finger protein mex-5 (Caenorhabditis elegans), Q9XUB2. activity score (negative = inhibition of binding), % at 10 µM;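 active = inhibition past about -25% in most replicates, and total fluorescence under double the plate's negative control median, limit read from the data; inconclusive = replicates evenly split on the limit, or fluorescence at least double controls; inactive = too little inhibition in most replicates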;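 also: 0% = DMSO and -100% = 5 µM competing unlabeled TCR2 RNA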
MCL1 BIM primary = inhibitors of MCL1 binding to BIM-BH3, primary screen, biochemical, fluorescence polarization. inhibition, % at 10.9 µM. hit rate 0.68% among 320,000. AID 2057, 2009. GST-MCL1 / FITC-Bim-BH3 fluorescence polarization;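 active = inhibition above the mean inhibition of all tested compounds plus 3 SD, set per campaign, cut at about 40% in these data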;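 also: 0% = DMSO wells and 100% = unlabeled Bim-BH3 peptide control; higher means more loss of mP so more displacement of Bim peptide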
Target sequence (Q07820 whole entry, looked up): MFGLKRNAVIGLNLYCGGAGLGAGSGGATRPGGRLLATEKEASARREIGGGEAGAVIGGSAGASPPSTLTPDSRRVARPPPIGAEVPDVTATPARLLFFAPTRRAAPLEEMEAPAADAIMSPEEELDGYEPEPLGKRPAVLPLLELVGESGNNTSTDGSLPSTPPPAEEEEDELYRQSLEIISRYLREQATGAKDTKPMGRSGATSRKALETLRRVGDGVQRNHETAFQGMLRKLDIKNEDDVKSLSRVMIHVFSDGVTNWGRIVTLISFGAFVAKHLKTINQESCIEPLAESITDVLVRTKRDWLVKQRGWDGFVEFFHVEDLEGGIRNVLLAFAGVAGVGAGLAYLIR
GLD-1 RNA inh = GLD-1/TGE RNA complex disruptors, primary screen, biochemical, fluorescence polarization. AID 2280, 2010. Female germline-specific tumor suppressor gld-1 (Caenorhabditis elegans), Q17339. purified GLD-1 + fluorescein TGE RNA. inhibition, % at 5.96 µM. hit rate 0.44% among 320,000;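 active = percent inhibition above a per-plate cutoff, the plate mean of test compounds plus 3 SD, cut at about 30% in these data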;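 also: 0% = DMSO wells with GLD-1 and probe and 100% = wells lacking GLD-1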
BCLXL inh = inhibitors of human Bcl-xL, primary screen, biochemical, fluorescence polarization, HTS. Bcl-2-like protein 1 (Homo sapiens), Q07817. GST-Bcl-xL / FITC-Bim BH3 peptide fluorescence polarization. inhibition, % at 10.9 µM. hit rate 0.7% among 320,000;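 active = inhibition above the mean of all tested compounds plus 3 SD, cutoff set per campaign, cut at about 30% in these data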;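 also: 0% = DMSO wells and 100% = unlabeled Bim-BH3 peptide competitor; inhibitors lower millipolarization by displacing the labeled peptide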
Target sequence (Q07817 whole entry, looked up): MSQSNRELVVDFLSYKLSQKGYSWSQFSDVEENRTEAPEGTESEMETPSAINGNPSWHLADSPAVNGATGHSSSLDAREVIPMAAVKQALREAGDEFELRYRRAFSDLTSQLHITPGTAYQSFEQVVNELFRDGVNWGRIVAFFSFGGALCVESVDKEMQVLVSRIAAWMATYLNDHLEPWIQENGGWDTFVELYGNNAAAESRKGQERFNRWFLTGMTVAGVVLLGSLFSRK
E coli Lon inh = inhibitors of E. coli Lon protease, primary screen, biochemical, fluorescence polarization; P0A9M0; hit rate 0.42% among 360,000; AID 602123, 2011; inhibition, % at 7.94 µM; purified E. coli Lon protease; in the data active = inhibition above about 13%, passing the limit was not always enough;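 also: 0% = enzyme with probe and DMSO and 100% = no enzyme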
Bcl-xL conf = Bcl-xL inhibitors blocking Bim BH3 binding, confirmation, counter-screen for MCL1 inhibitor project, biochemical, fluorescence polarization; shares compounds with MCL1 BIM primary; GST-Bcl-xL / FITC-Bim BH3 peptide FP binding; inhibition, % at 10.9 µM; hit rate 54% among 1,700;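 active = inhibition above a cutoff equal to the mean inhibition of all tested compounds plus 3 SD, cut at about 30% in these data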;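 also: 0% = DMSO wells and 100% = unlabeled Bim BH3 control peptide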
MCL1 inh confirm = inhibitors of MCL1 binding to BIM-BH3, confirmation, biochemical, fluorescence polarization, triplicate; shares compounds with MCL1 BIM primary; GST-MCL1 / FITC-Bim-BH3 fluorescence polarization; inhibition, % at 10.9 µM; hit rate 61% among 1,700;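 active = inhibition above the average of all tested compounds plus 3 SD, cut at about 40% in these data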;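 also: 0% = DMSO wells and 100% = unlabeled Bim-BH3 control peptide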
Numbers without * were called inactive; u = inconclusive; x = not tested or not shown; + = active, no number.

SMILES	EBV gp42 inh	MEX-5 binding	MCL1 BIM primary	GLD-1 RNA inh	BCLXL inh	E coli Lon inh	Bcl-xL conf	MCL1 inh confirm
O=C(/C=C/c1ccc(Cl)c([N+](=O)[O-])c1)Nc1ccc(N2CCCC2)cc1	37	-5	47*	0	0	0	17	43*
CCn1c(NC(=O)/C=C/c2ccc(F)cc2)nc2ccccc21	x	-5	9	10	6	1	x	x
CCN(CC(=O)Nc1ccccc1C(F)(F)F)C(=O)c1ccc2[nH]c3c(c2c1)CC(C)CC3 (configuration not stated)	x	-2	4	7	2	-8	x	x
O=C(CSc1ncccn1)N/N=C/c1cccc(OC2CSC2)c1	-3	-2	6	1	1	-6	x	x
O=C(O)C1Sc2[nH]c(=O)sc2C2c3ccc(O)cc3OC(=O)C12 (configuration not stated)	41	u	82*	73*	67*	-28	46*	49*
Cc1ccc(N=Nc2[nH]c3ccccc3c2O)cc1	100*	-61*	109*	67*	101*	-5	83*	81*
COc1ccc(/C=N/Nc2cc(C)nc3c(C)cccc23)cc1	x	0	4	3	2	0	x	x
O=C(COc1ccc(Cl)cc1)NCCS(=O)(=O)N1CCN(c2ccccc2F)CC1	x	0	5	-5	1	-1	x	x
CCn1c(/C=C/c2cc[n+](C)cc2)nc2ccccc21	x	-3	75*	20	74*	11	65*	65*
CC(=O)Nc1ccc(NC(=O)C(C)OC(=O)C2CCCC2)cc1 (configuration not stated)	x	0	-11	-5	-19	-1	x	x
O=C(N/N=C/c1ccc(Cl)cc1Cl)c1ccncc1	x	-2	1	-3	-2	1	x	x
Cc1ccc(C)c(N2N=C(C(=O)OCc3nnc(-c4ccccc4)o3)CCC2=O)c1	x	1	-10	-1	-1	-20	x	x
O=C(Nc1ccccc1F)c1cc(-c2ccco2)nc2ccccc12	x	x	10	4	6	-3	x	x
CCCC1Nc2ccc(C(=O)O)cc2C2C=CCC12 (configuration not stated)	-2	-49*	87*	23	49*	13	4	3
CCNC(=O)C1(C)CCN(C(=O)c2cccc(C(F)(F)F)c2)C1 (configuration not stated)	x	x	x	x	x	4	x	x
CN1C(C)(C)CC(=NO)CC1(C)C	x	x	x	x	x	6	x	x
CCCCN1Cc2c(nc3cc(-c4ccco4)[nH]n3c2=O)C1=O	-2	-4	66*	-11	29	-5	37*	51*
CC1CCN(c2ccc3c(c2)S(=O)(=O)c2cccc(C(=O)NCc4cccc(F)c4)c2C3=O)CC1	x	x	68*	162*	27	-86	-28	-52
Cn1cc(/C=C2\SC(=O)NC2=S)c2ccccc21	72*	-1	60*	-5	62*	1	74*	82*
Nc1ncnc2oc(-c3ccco3)c(-c3ccco3)c12	45	-18	95*	8	36*	10	40*	93*
CC(C)C1Nc2ccc(C(=O)O)cc2C2C=CCC21 (configuration not stated)	-6	-54*	82*	28	48*	-3	36*	48*
COCCCNC(=O)/C(C#N)=C/c1c(N2CCN(c3ccccc3)CC2)nc2c(C)cccn2c1=O	x	-5	99*	23	91*	22	37*	41*
Cc1ccc(-c2ccc(/C=C(\C#N)C(N)=S)n2C)cc1	-3	x	68*	-33	67*	-23	9	4
COc1ccc(Nc2nc3cc(-c4ccccc4C)sc3c(=O)n2C)cc1OC	x	x	x	x	x	-1	x	x
CC1CCN(CC(=O)N(C)c2c(N)n(Cc3ccccc3)c(=O)[nH]c2=O)CC1	x	x	x	x	x	-10	x	x
SMILES	EBV gp42 inh	MEX-5 binding	MCL1 BIM primary	GLD-1 RNA inh	BCLXL inh	E coli Lon inh	Bcl-xL conf	MCL1 inh confirm
O=C(CN1C(=O)/C(=C\c2ccco2)SC1=S)Nc1ccc(O)cc1C(=O)O	x	-11	76*	-1	46*	-25	23	38
CC1CCN(C(=O)Cn2nnc(-c3ccccc3)n2)CC1	x	2	45*	7	10	-17	-25	-51
COC(=O)c1ccncc1N	0	0	-1	0	-2	-14	x	x
CN1C(=O)C(CC#N)(C2(CC#N)C(=O)N(C)c3ccccc32)c2ccccc21 (configuration not stated)	x	x	x	x	x	-12	x	x
CCOc1cc(/C=C2/NC(=O)N(Cc3ccccc3F)C2=O)ccc1O	6	1	0	-5	3	0	x	x
Oc1oc(-c2ccc(Br)cc2)nc1/C=N/c1ccccn1	-16	-2	69*	2	3	-2	5	4
CCCc1cc(=O)oc2c(CN3CCCC3)c(O)ccc12	-17	-1	-1	-1	3	-7	x	x
CCn1c(SCC(=O)Nc2nccc(C)n2)nc2ccccc21	6	-4	11	10	-1	9	x	x
Cc1nnc(SC(C)C(=O)NC2CCCCC2)[nH]c1=O (configuration not stated)	x	x	x	x	x	0	x	x
CCOc1cc(/C=N/n2c(COc3ccccc3)n[nH]c2=S)ccc1O	x	1	-19	-16	-8	-8	x	x
Clc1cc(Cl)c2nc(N3CCCCC3)sc2c1	-21	-1	-2	3	-3	0	x	x
Cc1ccc(C(=O)C2CCN(C(=S)NCCCOC(C)C)CC2)cc1	x	-2	9	-1	-4	-9	x	x
O=C1/C(=C/c2ccco2)SC(=S)N1C1CCS(=O)(=O)C1 (configuration not stated)	2	-1	67*	18	30	4	14	18
